We go through 36 compounds from PubChem BioAssay (NCATS).

Values joined by “and” are separate entries in the source; they are usually repeats but may differ in a detail not shown here. Identical values can stand only once. Results filed as inconclusive are left out. Unmarked numbers belong to inactive results. Active and inactive are the calls of the source. Calls follow the shape of the dose curve; as a rule, active = well fitted inhibition curve with a large enough effect; inconclusive = small, poorly fitted or top-dose-only effect; inactive = flat fitted curve, though single readings scatter.
% is scaled to controls: 0 for no effect and ±100 for the full control effect; potency is read from the fitted curve at half-maximal effect.

This assay deals with KB-3-1. Kind of assay: Cytotoxic Profiling of Annotated Libraries Using Quantitative High-Throughput Screening (AID 1296008). Also: nearly all actives have a fitted effect of over 60% in size. The note with it: Five cell lines viability, CellTiter-Glo ATP luminescence, 48-72 h; max response: active compounds read low. The method, boiled down: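 Cells exposed to compounds for 48 or 72 hr at 37 degrees Celsius. Viability read as ATP-coupled luminescence with CellTiter-Glo after 10 min at room temperature.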
Background: In ATP-based viability assays light output follows the ATP content of the culture.
As to `CCCN[C@H]1CCc2nc(N)sc2C1`, the max response was 5.22% and 4.84%.
As to `CCOCC(O)COc1ccc(NC(=O)CC[S+](C)C)cc1` (stereo unspecified), the max response was -5.04% and the compound was classed as inactive.
For `COc1cc(NS(=O)(=O)c2ccc(N)cc2)nc(OC)n1`, in that order: 3.08% and “inactive”.
As to `COC(=O)Nc1nc2ccc(C(=O)c3ccccc3)cc2[nH]1`, the Potency was 0.623 µM (active).
For `O=C(N[C@H](CO)[C@H](O)c1ccc([N+](=O)[O-])cc1)C(Cl)Cl`, the max response was -16.7% and the result was inactive.
Regarding `CCCc1cc(C(N)=S)ccn1`, the max response is -1.25% and 6.29%.
Turning to `O=C(O)c1cn(C2CC2)c2cc(N3CCNCC3)c(F)cc2c1=O`, the max response was -1.15% and the compound was called inactive.
As to `O=C(O)CCn1c2c(c3ccccc31)C[C@H](NS(=O)(=O)c1ccc(F)cc1)CC2`, the max response is 0.769% and -7.72%; the outcome was inactive.
`Cc1noc(NS(=O)(=O)c2ccc(N)cc2)c1C`: the max response is -4.11% and 1.03%; the call was inactive.
With `CCn1cc(C(=O)O)c(=O)c2cc(F)c(N3CCN(C)CC3)cc21`, the max response is 2.67% and -1.65%.
Consider `O=C(O)CSCC(=O)NC1CCSC1=O` (stereo unspecified), for which the outcome was inactive.
Take `CN(C)CCc1c[nH]c2ccc(CS(=O)(=O)N3CCCC3)cc12`: the max response is 10.6% and 7.32%.
On the same count and under the same terms, next, `CO[C@@H]1[C@@H](OC(N)=O)[C@@H](O)[C@H](Oc2ccc3c(O)c(NC(=O)c4ccc(O)c(CC=C(C)C)c4)c(=O)oc3c2C)OC1(C)C`: -7.22% and 9.2%; `CCOc1cc(N)c(Cl)cc1C(=O)NCC1CN(Cc2ccc(F)cc2)CCO1` (stereo unspecified): 4.82% and -2.19%.
As for `CCC(=O)O[C@]1(C(=O)SCF)[C@H](C)C[C@H]2[C@@H]3C[C@H](F)C4=CC(=O)C=C[C@]4(C)[C@@]3(F)[C@@H](O)C[C@@]21C`, the max response is 26.7% and the compound was classed as inactive.
On the same counts, the results for `Cc1oc(=O)oc1CN1CCN(c2cc3c(cc2F)c(=O)c(C(=O)O)c2n3C(C)S2)CC1` (stereo unspecified) are 23.6% and “inactive”.
Turning to `NC1(c2ccc(-c3nc4ccn5c(=O)[nH]nc5c4cc3-c3ccccc3)cc2)CCC1`, the Potency is 16.4 µM (active).
For `C[C@@H](CN1CC(=O)NC(=O)C1)N1CC(=O)NC(=O)C1`, the max response was 7.8%.
Same read-out and setting: next, `OC(Cn1cncn1)(Cn1cncn1)c1ccc(F)cc1F`: -2.5% and 5.59%.
For `O=NN(CCCl)C(=O)NC1CCCCC1`, the max response is 2.75% and the call was inactive.
On to `Clc1ccccc1CN1CCc2sccc2C1`, for which the max response was 9.17% and -6.26%.
In the case of `Cn1c(=O)c2c(ncn2CC(O)CO)n(C)c1=O` (stereo unspecified), the max response is 3.89% and the compound was called inactive.
For `Cc1cccc(N(C)C(=S)Oc2ccc3ccccc3c2)c1`, the max response is 1.04% and the compound was called inactive.
With `CN(CCOc1ccc(CC2SC(=O)NC2=O)cc1)c1ccccn1` (stereo unspecified), the max response was -1.01% and -2.41%.
Consider `COC(c1ccccc1)(c1ccccc1)[C@H](Oc1nc(C)cc(C)n1)C(=O)O`, for which the max response is 0.37% and the outcome was inactive.
Consider `CCc1cc(C(N)=S)ccn1`, for which the max response is -6.3% and 8.73%.
On the same count and under the same terms, next, `COCCCOc1cc(C[C@@H](C[C@H](N)[C@@H](O)C[C@H](C(=O)NCC(C)(C)C(N)=O)C(C)C)C(C)C)ccc1OC`: -10.1% and 2.39%.
The same measure, in the same setting: the same measure for `CCN(C)C(=O)Oc1cccc([C@H](C)N(C)C)c1`: 1.39% and 1.13%; for `CCn1cc(C(=O)O)c(=O)c2cc(F)c(N3CCNCC3)nc21`: -1.65% and 0.264%; for `CC[C@H](NC(C)C)[C@H](O)c1ccc(O)c2[nH]c(=O)ccc12`: 8.39%.
On to `CC(C)OC(=O)C(C(=O)OC(C)C)=C1SC=CS1`, for which the max response is 13.9% and the result was inactive.
On the same counts, the results for `COc1ccc(-c2ccc3cc(C(=O)O)ccc3c2)cc1C12CC3CC(CC(C3)C1)C2` are -1.55% and “inactive”.
On to `CCOC(=O)c1ccc(OC(=O)CCCCCN=C(N)N)cc1`, for which the max response was 1.69% and -0.41%.
Consider `O=S(=O)(c1cccc2cnccc12)N1CCCNCC1`, for which the max response was -15.9% and the outcome was inactive.
With `CNC1CCCN(c2c(F)cc3c(=O)c(C(=O)O)cn(C4CC4)c3c2OC)C1` (stereo unspecified), the result was inactive.
On to `COc1ccc2c(c1)c(CC(=O)OCC(=O)O)c(C)n2C(=O)c1ccc(Cl)cc1`, for which the max response was -10.9% and 5.13%.
